# Screening data deposited in PubChem by several laboratories.
# PRMT1 inh: PRMT1 (human) inhibition, primary screen; recombinant PRMT1, activity-based probe fluorescence polarization; hit rate 1.3% among 370,000; Q99873; AID 652257; inhibition, % at 2.79 µM;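 active = inhibition above about 21% made by adding two undisclosed values, limit read from the data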
# Target sequence (Q99873 whole entry, looked up): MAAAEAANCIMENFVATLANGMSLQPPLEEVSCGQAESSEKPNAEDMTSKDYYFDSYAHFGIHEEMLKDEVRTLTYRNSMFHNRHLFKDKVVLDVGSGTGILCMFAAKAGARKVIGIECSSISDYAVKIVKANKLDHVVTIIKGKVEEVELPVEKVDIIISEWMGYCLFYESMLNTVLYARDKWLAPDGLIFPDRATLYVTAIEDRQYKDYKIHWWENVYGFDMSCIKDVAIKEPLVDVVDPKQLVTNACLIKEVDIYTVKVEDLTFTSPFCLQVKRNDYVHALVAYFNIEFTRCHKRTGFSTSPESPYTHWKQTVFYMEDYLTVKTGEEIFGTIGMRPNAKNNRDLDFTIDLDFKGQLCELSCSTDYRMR
# TLR9-MyD88 inh: blocks human TLR9 binding to MyD88. hit rate 0.21% among 340,000. CHO BLA complementation TLR9-MyD88, CCF4 FRET ratio. inhibition, % at 4.98 µM;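 active = inhibition above the mean over all tested compounds plus 3 SD, cut at about 21% in these data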;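 also: 0% = DMSO only wells and 100% = clavulanate BLA inhibitor control wells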
# ABHD5-PLIN5 inh: ABHD5-PLIN5 protein interaction inhibition. Split G. princeps luciferase complementation, luminescence, 4 h. inhibition, % at 4 µM. hit rate 0.78% among 360,000;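 active = inhibition above the mean inhibition across every tested compound plus 3 SD, cut at about 22% in these data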;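 also: 0% = DMSO only wells and the 100% control is not disclosed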
# NOD2 RIPK2 PPI: NOD2-RIPK2 protein interaction inhibition | O43353 | CHO BLA complementation NOD2-RIPK2, CCF4 ratio | inhibition, % at 4.98 µM | hit rate 0.38% among 360,000; in the data active = inhibition above about 21%;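 also: 0% = vehicle only and 100% = reference blocker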
# TLR4 MyD88 comp: TLR4-MyD88 interaction inhibition in cells | AID 861 | hit rate 0.18% among 200,000 | HeLa CL3-4 TLR4/MyD88 BLA complementation, FRET ratio | inhibition, % at 8.4 µM; in the data active = inhibition above about 25%;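 also: 0% = vehicle and 100% = reference inhibitor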
# Exocytosis inh: blocks lytic granule exocytosis. TALL-104 LAMP-1 surface exposure, flow cytometry; cells stimulated with thapsigargin and PMA. inhibition, % at 10 µM. hit rate 0.66% among 360,000. AID 651702;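 active = inhibition above about 55%, limit read from the data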
# Granule exo CP1: lytic granule exocytosis inhibition | shares compounds with Exocytosis inh | TALL-104 cells, LAMP-1 externalization, flow cytometry; stimulated with PMA plus thapsigargin | inhibition, % at 10 µM | hit rate 11% among 1,500 | AID 651954; in the data active = inhibition above about 60%;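 also: 0% = stimulated vehicle wells and 100% = unstimulated wells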
# Active calls of the source: *; . = not tested or not shown. In the library only some 2.6% were active in any assay of this set; here they are far more common.
SMILES,PRMT1 inh,TLR9-MyD88 inh,ABHD5-PLIN5 inh,NOD2 RIPK2 PPI,TLR4 MyD88 comp,Exocytosis inh,Granule exo CP1
COc1ccccc1C(=O)N1CCC2CCNC2C1 (stereo not given),3,.,.,.,.,.,.
CN(C)CCC(=O)N1c2ccccc2Sc2ccc(C(F)(F)F)cc21,-3,12,9,6,.,67*,-13
COC(=O)C1=C(C)N(Cc2cccc(C(F)(F)F)c2)C(=NCc2ccc(OC)cc2)NC1c1cccc(C(F)(F)F)c1 (stereo not given),0,.,.,.,.,.,.
CCN(CC)CCn1c(=N)n(CC(=O)c2ccc(Br)s2)c2ccccc21,2,.,10,5,.,79*,0
CCOC(=O)N1CCN(C(=O)CCC(=O)c2ccc(OCC)cc2)CC1,-2,-2,0,-4,.,-6,.
Cc1cccc(Cn2cc(COC(=O)N3CCOCC3)nn2)c1,-2,.,.,.,.,.,.
COc1cc(NC(=O)c2cc(-c3ccccc3Cl)on2)cc(OC)c1OC,-3,-8,-7,12,.,69*,-11
COc1ccc(-n2c(COc3ccc(Cl)cc3)nnc2SCC(=O)c2ccc(-c3ccccc3)cc2)cc1,-10,.,.,.,.,.,.
C=CCNc1oc(-c2ccc(-c3ccccc3)cc2)nc1C#N,.,0,-5,-3,.,-2,.
CC(C)c1ccc(NC(=S)N2CCN(S(=O)(=O)c3ccccc3)CC2)cc1,-1,-3,-1,3,.,65*,-3
COc1ccccc1/C=C1\SC(=S)N(NS(=O)(=O)c2ccc(C)cc2)C1=O,3,1,3,6,.,-7,.
CC(c1ccon1)N(C)Cc1c(C(=O)N(C)Cc2ccccc2)nc2ccccn12 (stereo not given),-5,-6,7,-4,1,71*,-4
NC(=O)c1ccc(SCC(=O)OCC(=O)NCC2CCCCC2)c([N+](=O)[O-])c1,20,5,-6,5,.,-6,.
C=CCNc1cccc2c1S(=O)(=O)N[C@H](Cc1ccccc1)CO2,-1,.,.,.,.,.,.
O=Nc1c(O)ccc2cc(S(=O)(=O)O)ccc12,.,4,13,4,.,7,.
CC(C)Oc1ccc(C(=O)CCN2CCCCC2)cc1,11,3,0,-15,-2,95*,5
COc1ccccc1-n1ccnc(SCC(=O)NCc2ccccc2Cl)c1=O,20,-4,-5,1,.,-5,.
Cc1[nH]c2ccccc2c1C(c1ccccn1)N1CCC(C(N)=O)CC1 (stereo not given),1,3,-5,0,-7,57*,18
Cn1nc(C(F)(F)F)c2cc(C(=O)Nc3ccc(C(F)(F)F)cc3)sc21,1,6,1,-2,.,86*,2
CCn1c2ccccc2c2cc(NC(=O)CSc3nnc(-c4ccccc4)o3)ccc21,2,6,3,-11,0,87*,-7
CCN(CC)S(=O)(=O)c1ccc(N2CCCC2)c(NC(=O)c2ccc(OC)cc2OC)c1,0,4,-4,-20,3,72*,-10
Nc1c(C(=O)NCc2ccc(F)cc2)c2nc3ccccc3nc2n1CCCN1CCOCC1,3,-6,13,-9,-12,62*,90*
COc1cccc(NC(=O)C2CCCN2C(=O)NC2CCC(C)CC2)c1 (stereo not given),-4,.,.,.,.,.,.
COC(=O)N(C)C[C@H]1OCc2cn(nn2)CCCC(=O)N([C@H](C)CO)C[C@@H]1C,-2,.,.,.,.,.,.
Cc1[nH]c2ccccc2c1CC(=O)Nc1ccc(N(C)c2cccnc2)c(-c2ccc(F)c(F)c2)c1,7,.,.,.,.,.,.
CC1=NOC(=O)/C1=C\c1ccc(-c2ccc(Br)cc2C(=O)O)o1,9,3,7,-4,5,-4,.
O=C(Nc1nc2ncccn2c1-c1ccccc1)C1CC1,2,.,.,.,.,.,.
CCC(C)(O)C(=O)N[C@H]1CCCN1C(=O)/C=C/c1ccccc1 (stereo not given in full),-3,-15,-1,-6,.,59*,-3
